Laboratory results as given in PubChem BioAssay AID1259376 (The Scripps Research Institute Molecular Screening Center, 2018).
Out of some 4,700 compounds screened, about 360 (7.7%) were called active. These entries were drawn from the full list. A number with no mark means an inactive call.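 The calls were made as follows: active = inhibition above a cutoff derived from the DMSO control wells (cut at about 30% in these data); inactive = the rest.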

assay: bead signal artefacts at single dose – biochemical, AlphaScreen, triplicate, counter-screen for MITF inhibitor project (AID 1259376); details: LysRS AlphaScreen counterscreen, signal interference, at 2.6 µM, active compounds read high

SMILES | inhibition
CC(=O)c1cccc(N2C(=O)c3cccnc3C2=O)c1 | 27.9%
COc1cccc(OC)c1C(=O)N1CCN(Cc2cccnc2)CC1 | 14.3%
C1=CC2CC1CC2CN1CCN(Cc2c[nH]c3ccccc23)CC1 (stereo not drawn) | 2.75%
CN(C)c1cccc(Nc2ccc(-c3cccc(C=O)c3)cn2)c1 | 73.1% (active)
CCc1ccc(OCCCCn2ccnc2)cc1 | 0.71%
COc1ccc(COCC(O)CNCC(C)(C)CN(C)C)cc1OC (stereo not drawn) | 3.11%
CC(=O)N1CCN(CC(=O)Nc2ccc(C)c(F)c2)CC1 | 5.18%
N#C/C(=C/c1ccc(-c2ccc3c(c2)C(=O)NC3=O)o1)C(=O)O | 13.4%
O=C(O)CCCCC1SCC2NC(=O)NC21O (stereo not drawn) | 98.9% (active)
COc1ccc(OCCn2ccnc2C)cc1 | -3.46%
Cc1cc(S(=O)(=O)Nc2ccc3c(c2)OCCO3)ccc1-n1cnnn1 | 14%
O=C(CCC(=O)OCc1ccc(Cl)cc1)Nc1ccc([N+](=O)[O-])cc1 | 14.7%
O=C(CN1CCN(CC(=O)c2ccco2)CC1)Nc1ccc(Cl)c(Cl)c1 | 10.6%
Cc1cc(NC(=O)CNCCCN(C)C)no1 | 1.07%
CCN(C(=O)Cc1nc(N)n[nH]1)C1(C(=O)Nc2ccccc2)CCCCC1 | 100% (active)
COC(=O)c1sc(NC(=O)c2ccccc2C)c(C#N)c1C | -2.84%
Cc1nnc(N2CCC(Cc3ccccc3)CC2)c2ccccc12 | 6.39%
COc1cc(CN2CCN(Cc3ccccc3Cl)CC2)cc(OC)c1OC | 13%
COc1ccc(Br)cc1CN1CCN(C(=O)c2cccnc2)CC1 | -9.47%
NC(=O)COC(=O)/C=C/c1ccc(I)o1 | 16.2%
CSc1ccc(CN2CCN(Cc3cccc(Oc4ccccc4)c3)CC2)cc1 | 6.5%
CCN1CCN(CCOCCOc2ccccc2OCc2ccccc2)CC1 | 9.59%
COc1ccc(C(=O)NCCN2CCN(c3nc4c(C)c(C)ccc4s3)CC2)cc1 | -2.39%
